Molecules are shown by their SMILES. Records with an inconclusive call do not appear. Entries that show only a call come without a potency. The source made the active and inactive calls. Calls come from the whole dose curve; as a rule, active = well fitted cell-killing curve with a large enough effect in the repeat runs; inconclusive = weak or mixed curves; inactive = flat fitted curve, though single readings scatter.
Potency is the fitted concentration of half-maximal effect.

The nature of this assay: qHTS assay to identify small molecule antagonists of the estrogen receptor beta (ER-beta) signaling pathway - cell viability counter screen (AID 1259382). Note: nearly all actives have a fitted effect of over 55% in size. The note with it: ER-beta-UAS-bla HEK293T viability, CellTiter-Glo luminescence, 16 h; series mostly up to 92.4 µM. From the text: U.S. Tox21 Program National Center for Advancing Translational Sciences [NCATS] NIH Chemical Genomics Center [NCGC] U.S. Environmental Protection Agency [EPA] National Institutes of Environmental Health Sciences [NIEHS] National Toxicology Program [NTP] U.S. Food and Drug Administration [FDA] Tox21 Assay Overview: Estrogen receptor (ER), a nuclear hormone receptor, plays an important role in development, metabolic homeostasis and reproduction. Two subtypes of ER, ER-alpha and ER-beta, have similar expression patterns with some uniqueness in both types. Endocrine disrupting chemicals (EDCs) and their interactions with steroid hormone receptors like ER causes disruption of normal endocrine function. To identify the compounds that inhibit ER signaling, an ER-beta-UAS-bla GripTite cell line (Life Technologies, Madison, WI, USA) containing a beta-lactamase reporter gene under the control of an UAS response element was used to screen Tox21 10K compound library. The cytotoxicity of the Tox21 compound library against the ER-beta-bla cell line was tested in parallel by measuring the cell viability using CellTiter-Glo assay in the same wells.
Tox21 Assay Protocol Summary: ER-beta-UAS-bla HEK293T cells were dispensed at 2,000 cells/4 uL of assay medium containing 2% charcoal stripped FBS per well into black wall/clear-bottom 1536-well plates using a Multidrop Combi (ThermoFisher Scientific, Waltham, MA) dispenser. After the assay plates were incubated at a 37C and 5% CO2 for 6 hr, 23 nL of compounds dissolved in DMSO, positive controls or DMSO only was transferred to the assay plate by a Pintool station (Kalypsys, San Diego, CA), followed by addition of 1 uL (1nM as final concentration) of 17-beta-estradiol (E2) in assay medium using a Flying Reagent Dispenser (FRD, Aurora Discovery, San Diego, CA). The plates were incubated at 37C and 5% CO2 for 16 hr. Then 1 uL of LiveBLAzer B/G FRET substrate was added using a Flying Reagent Dispenser, the plates were incubated at room temperature for 2 hours, and fluorescence intensity was measured by an Envision plate reader (PerkinElmer, Shelton, CT). For cell viability readout that measures cytotoxicity, 4 uL/well of CellTiter-Glo reagent was added into the assay plates using a FRD. After 30 min incubation at room temperature, the luminescence intensity in the plates was measured using a ViewLux (PerkinElmer) plate reader.
With `CNC(=O)Oc1cccc2c1OC(C)(C)O2`, the Potency entry was “inactive”. The value for `Nc1cccnc1` was “inactive”. Take `c1ccc(P(c2ccccc2)c2ccccc2)cc1`: the Potency entry is “inactive”. Under `O=P(O)(O)CCCl` stands “inactive”; under `N#Cc1cc(Br)c(O)c(Br)c1`, “inactive”; under `Oc1ccc(-c2ccccc2)cc1`, “inactive”. For the compound `N[C@@H](Cc1ccc(N(CCCl)CCCl)cc1)C(=O)O`, the Potency entry is “inactive”. For `CC(C)Oc1cc(-n2nc(C(C)(C)C)oc2=O)c(Cl)cc1Cl`, the Potency entry is “inactive”. In the case of `NNC(=S)NN`, the Potency entry was “inactive”.

As for `CCC(C)(c1ccc(O)cc1)c1ccc(O)cc1`, the Potency result was “inactive”.

As to `CCCCCCCCOC(=O)c1ccccc1C(=O)OCCCCCCCC`, the Potency entry was “inactive”. For the compound `O=C(NC(=O)c1c(F)cccc1F)Nc1ccc(Cl)cc1`, the Potency result was “inactive”.

For `CCC(C)c1cc([N+](=O)[O-])cc([N+](=O)[O-])c1O` (stereo not given), the Potency result was “inactive”. In the case of `CCc1cccc(CC)c1N(COC)C(=O)CCl`, the Potency entry was “inactive”. `CCN(CC)C(=O)/C(Cl)=C(\C)OP(=O)(OC)OC`: the Potency result is “inactive”. `CCOP(=S)(OCC)O/N=C(\C#N)c1ccccc1`: the Potency entry is “inactive”. Take `C=CCc1ccc2c(c1)OCO2`: the Potency entry was “inactive”. In the case of `ClC1C(Cl)C(Cl)C(Cl)C(Cl)C1Cl` (stereo not given), the Potency entry is “inactive”. For the compound `CCCCN(CCCC)N=O`, the Potency entry was “inactive”. In the case of `Oc1c(Cl)c(Cl)c(Cl)c(Cl)c1Cl`, the Potency entry is “inactive”. Under `Cc1c(COC(=O)[C@@H]2[C@H](/C=C(\Cl)C(F)(F)F)C2(C)C)cccc1-c1ccccc1` stands “inactive”. The value for `CC(C)=CC1C(C(=O)OCc2coc(Cc3ccccc3)c2)C1(C)C` (stereo not given) was “inactive”; that for `Cc1ccc2c(c1N)C(=O)c1ccccc1C2=O` was “inactive”. For the compound `COP(=O)(OC)OC`, the Potency result was “inactive”. As for `CC(C)(OOC(C)(C)c1ccccc1)c1ccccc1`, the Potency result is “inactive”. For the compound `COC(=O)c1sccc1S(=O)(=O)NC(=O)Nc1nc(C)nc(OC)n1`, the Potency entry was “inactive”. Turning to `c1ccc(NNc2ccccc2)cc1`, the Potency result was “inactive”. Under `O=C(Nc1ccc(Br)cc1)c1cc(Br)cc(Br)c1O` stands 24.3 µM (active); under `Cc1cccc(N)c1N`, “inactive”. With `CCOc1cc(C=O)ccc1O`, the Potency entry is “inactive”. `NNC(N)=S`: the Potency is 12.7 µM (active). In the case of `C#C[C@]1(O)CC[C@H]2[C@@H]3CCC4=CC(=O)CC[C@]4(C)[C@H]3CC[C@@]21C`, the Potency result is “inactive”.

For the compound `CCCCC(CC)COC(=O)Cl` (stereo not given), the Potency entry is “inactive”. The value for `OCC(O)CO` was “inactive”; that for `C[C@]12CCC(=O)C(O)=C1CC[C@@H]1[C@@H]2CC[C@]2(C)C(=O)CC[C@@H]12` was “inactive”; that for `CC(C)C(=O)OCC(C)(C)C(OC(=O)C(C)C)C(C)C` (stereo not given) was “inactive”.

For the compound `Nn1cnnc1`, the Potency entry was “inactive”. `CC(C)(c1cc(Cl)c(O)c(Cl)c1)c1cc(Cl)c(O)c(Cl)c1`: the Potency result is “inactive”. For `CCCCNC(=O)n1c(NC(=O)OC)nc2ccccc21`, the Potency entry is “inactive”. Consider `CCC(CC)Nc1c([N+](=O)[O-])cc(C)c(C)c1[N+](=O)[O-]`, for which the Potency entry was “inactive”.

The values are drawn from PubChem BioAssay (Tox21).
